± gives the standard deviation of the averaged measurements.
These molecules were tested on Listeria monocytogenes 10403S (assay: growth inhibition relative to ceftriaxone-alone control; higher = stronger potentiation of ceftriaxone growth inhibition). Conditions: 10 µM; ceftriaxone 1 ug/ml; 12 h.
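Note: End-point A600 read in BHI broth at 37 °C with 2% DMSO, inhibition computed as (1 − OD with compound plus ceftriaxone ÷ OD with ceftriaxone only) × 100.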

Point of comparison: `CC1=C(C(=O)Nc2cc(Cl)c3[nH]ncc3c2)C(c2ccc(C(F)(F)F)cc2)CC(=O)N1` (stereo not drawn), growth inhibition -4.67 ± 5.5%. Against it:
- Cc1[nH]nc2ccc(-c3cncc(OC[C@@H](N)Cc4ccccc4)c3)cc12 — higher, 76.8 ± 16%
- C[C@]1(O)C[C@@H](c2nc(-c3ccc4ccc(-c5ccccc5)nc4c3)c3c(N)nccn32)C1 [Linsitinib (OSI-906)] — higher, 56.8 ± 25%
- O=C(O)c1ccc(Nc2ncc3c(n2)-c2ccc(Cl)cc2C(c2c(F)cccc2F)=NC3)cc1 — higher, 91.3 ± 3.5%
- C[C@@H]1COC(Nc2ccc3ncnc(Nc4ccc(OCc5nccs5)c(Cl)c4)c3c2)=N1 — higher, 70.8 ± 5%
- FC(F)c1nc2ccccc2n1-c1nc(N2CCOCC2)nc(N2CCOCC2)n1 — higher, 19.6 ± 15%
- Cc1ccc(C(=O)NC2CCC2)cc1-c1ccc(C(=O)NCC2CC2)cc1 — within error, -1.49 ± 1.4%
- Fc1ccc(Nc2nccc(-c3c(-c4ccc(C(F)(F)F)cc4)nn4ncccc34)n2)cc1F — within error, -3.35 ± 4.4%
- COc1ccc(S(=O)(=O)N(C(C)=O)c2ccccc2/C=C/c2cc[n+]([O-])cc2)cc1 — higher, 13.3 ± 8.8%
- NC(=O)c1ccc(N(C(N)=O)c2c(F)cccc2F)nc1-c1ccc(F)cc1F — within error, 3.69 ± 12%
- COC(=O)c1ccc2c(c1)C(=Cc1cc(Br)c(O)c(Br)c1)C(=O)N2 — higher, 12.4 ± 1.5%
- COc1ccc2c(OCc3nnc4ccc(-c5ccccc5)nn34)ccnc2c1 — within error, 11.6 ± 13%
- COc1cc2c(cc1Nc1nc(Nc3ccsc3C(N)=O)c3cc[nH]c3n1)N(C(=O)CN(C)C)CCC2 — within error, -0.422 ± 3.1%
- FC(F)(F)c1cccc(-c2nn3ncccc3c2-c2ccnc(Nc3ccc4c(c3)OCCO4)n2)c1 — within error, -5.79 ± 1.8%
- CN(C)CCNC(=O)Nc1ccc(N(C)c2ccnc(Nc3ccc(CS(C)(=O)=O)cc3)n2)cc1 — within error, -2.69 ± 2%
- Nc1ncnc2c1c(-c1cccc(OCc3ccccc3)c1)cn2C1CC(CN2CCCC2)C1 (stereo not drawn) — higher, 61.4 ± 52%
- CC(=O)Nc1nc(C)c(-c2ccc(Cl)c(S(=O)(=O)NCCO)c2)s1 — higher, 29.5 ± 2%
- Cc1nc(N)sc1-c1ccnc(Nc2ccc(N3CCOCC3)cc2)n1 — within error, -5.25 ± 7.3%
- Nc1ccc(C#Cc2cncnc2Nc2ccc(OCc3cccc(F)c3)c(Cl)c2)cc1 — within error, -6.22 ± 2.5%
- Cc1cc(Nc2nc(N[C@@H](C)c3ccc(F)cc3)c(C#N)cc2F)n[nH]1 — higher, 96.93 ± 0.13%
- CNC(=O)c1ccccc1Nc1nc(Nc2ccc(N3CCOCC3)cc2OC)ncc1Cl — within error, -3.4 ± 13%
- Fc1ccc(-c2nn3ccccc3c2-c2ccncc2)cc1 — higher, 20.7 ± 8.6%
- CNC(=O)c1cc(-c2ccc(F)cc2)cc(-c2ccc(S(=O)(=O)N3CCCC3)cc2)c1N — within error, -4.95 ± 15%
- COc1cc2ncn(-c3cc(OCc4ccccc4Cl)c(C(N)=O)s3)c2cc1OC — within error, -6.56 ± 0.46%
- Cc1ccc(NC(=O)c2cccc(C(C)(C)C#N)c2)cc1Nc1ccc2ncn(C)c(=O)c2c1 — higher, 47.4 ± 11%
- CC(C)c1cnn2c(NCc3ccccc3)cc(NCCCCCCN)nc12 — higher, 102 ± 5.9%
- Nc1ccc(C(=O)Nc2cccc(-c3nc(N4CCOCC4)c4oc5ncccc5c4n3)c2)cn1 — higher, 31.1 ± 1.6%
- N#Cc1cccc(Nc2ncc(-c3ccccc3)o2)c1 — within error, -4.01 ± 1.7%
- NS(=O)(=O)c1ccc(N/N=C2\C(=O)Nc3ccc4ncccc4c32)cc1 — within error, -6.48 ± 3.8%
- COC(=O)c1cncc(/C=C/c2c(C)cc(O)cc2C)c1 — within error, -6.45 ± 1.7%
- COCCOc1ccc2c(c1)ncn2-c1ccc2cccc(N3CCC(N)CC3)c2n1 — within error, 7.08 ± 14%
- Cc1ccc(C(=O)NC2CCCCC2)cc1-c1ccc(C(=O)NCC2CC2)cc1 — within error, -1.78 ± 6.1%
- COc1cccc2cc(-c3nc([C@H]4CC[C@H](C(=O)O)CC4)n4ncnc(N)c34)[nH]c12 — higher, 16.8 ± 14%
- COc1ccc(-c2oc3ncnc(N)c3c2-c2ccc(NC(=O)Nc3cc(C(F)(F)F)ccc3F)cc2)cc1 — within error, -3.49 ± 7.6%
- COc1ccc2c(-c3ccnc(Nc4cccc(OC(F)(F)F)c4)n3)cnn2n1 — within error, -7.53 ± 17%
- CNC(=O)c1nn(C)c2c1C(C)(C)Cc1cnc(Nc3ccc(N4CCN(C)CC4)cc3)nc1-2 — higher, 20.7 ± 8.5%
- CC1=C(C(=O)Nc2ccc3[nH]ncc3c2)C(c2ccc(F)cc2)N=C(c2ccc(C(F)(F)F)nc2)N1 (stereo not drawn) — within error, 4.07 ± 7.3%
- C[C@@H](N)[C@H]1CC[C@H](C(=O)Nc2ccncc2)CC1 — higher, 24.6 ± 17%
